# SARS 3CLpro inh – SARS-CoV 3CLpro protease inhibition | P0C6X7 | actives 0.14% (n = 290,000) | AID 1706 | inhibition, % at 6 µM | recombinant SARS-CoV 3CLpro, quenched FRET peptide cleavage; in the data active means inhibition above about 12%
# Autofluor counter – counter-screen for toxin protease inhibitors: compound fluorescence; fluorescence intensity (concentration not given with the values); actives 3.1% (n = 360,000); compound autofluorescence counterscreen, microsphere flow cytometry; hits give high values; in the data active means fluorescence intensity above about 16000; inconclusive means no clear call, values can overlap the other calls
# CCHFV vOTU inh – blocks the CCHF virus ovarian tumor domain protease; AID 651958; CCHFV vOTU protease, Pep-AMC fluorescence; inhibition, % at 11.5 µM; actives 0.55% (n = 370,000); in the data active means inhibition above about 30%
# BoNT-F LC inh – BoNT F light chain protease inhibition. Multiplex microsphere protease cleavage assay, flow cytometry. inhibition, % at 10 µM. actives 0.22% (n = 360,000). AID 588497; in the data active means inhibition above about 35%, passing the limit was not always enough; inconclusive means no clear call, values can overlap the other calls
# BoNT-A LC inh2 – BoNT A light chain protease inhibition; multiplex microsphere protease substrate cleavage, flow cytometry; inhibition, % at 10 µM; AID 588499; actives 0.17% (n = 360,000)
# Anthrax LF prot – anthrax lethal factor protease inhibition; inhibition, % at 10 µM; actives 0.12% (n = 360,000); multiplex microsphere protease cleavage assay, LF
# Numbers stand for hits; - = inactive; ? = inconclusive; . = no result given. The list is not random: actives were taken first. Their share in the collection is about 3.9%. Unless noted, no stated cut-off is given here; in the data, active means inhibition above about 30%; inconclusive means no clear call, values can overlap the other calls; inactive means below that.
SMILES,SARS 3CLpro inh,Autofluor counter,CCHFV vOTU inh,BoNT-F LC inh,BoNT-A LC inh2,Anthrax LF prot
CCN(CC)S(=O)(=O)c1ccc(C(=O)Nc2ccc(Cc3ccncc3)cc2)cc1,-,-,-,-,-,-
CC(C)C(=O)Nc1cccc(C(=O)NCc2ccc(S(N)(=O)=O)cc2)c1,-,18546,-,-,-,-
COc1ccc(CNC(=S)OC2CCC23CCC(c2ccccc2)CC3)cc1 (stereo not given),.,.,-,.,.,.
CCc1ccc(OCCCCN(C)Cc2ccccc2)cc1,-,-,-,?,-,-
COCCOC(=O)c1c(C)oc2ccc(OC(=O)COc3c(F)c(F)c(F)c(F)c3F)cc12,-,22277,-,-,-,-
O=C1N(c2ccccc2)c2ccccc2[C@]12C[C@H](O)CO2,.,.,-,.,.,.
COc1ccc(N2C(=O)CSC2c2ccc3c(c2)OCO3)cc1 (stereo not given),-,16403,-,-,-,-
O=C(COc1ccc(Cl)cc1Cl)NCc1ccncc1,-,19178,-,-,-,-
CCCCNC(=O)COC(=O)c1cc(F)c(F)cc1Cl,-,23808,-,-,-,-
O=C(OC12CCCN(C1)/C(=C/c1ccc(Cl)cc1)C2)c1ccc(Cl)cc1 (stereo not given),.,.,-,.,.,.
COC(=O)C1=C(C)n2nnnc2NC1c1cc2ccccc2o1 (stereo not given),-,17991,-,-,?,-
COc1cc(OC)cc(-c2nc3ccccc3s2)c1,-,23472,-,-,-,-
O=C(c1ccc([N+](=O)[O-])cc1)N(Cc1ccc(Cl)cc1)N1C(=O)CCCC1=O,-,17414,-,-,-,-
Cc1cc(C)c2c(n1)nn1c(NCCN3CCOCC3)cc(C)nc21,-,23370,-,-,-,-
CCOC(=O)N1CCN(S(=O)(=O)c2ccc(C)c(C)c2)CC1,-,23015,-,-,?,-
Cc1ccc(C(=O)Nc2nc3ccc(S(C)(=O)=O)cc3s2)s1,-,21772,-,-,-,-
Cc1ccc(OC(F)F)c(NC(=O)Nc2cccc(C(F)(F)F)c2)c1,-,19099,.,-,-,-
O=C1CS/C(=N\C(=O)N2c3ccccc3Sc3ccccc32)N1,-,24179,-,-,-,-
CCCCOc1ccc(Cl)cc1CSc1n[nH]c(C)n1,-,-,-,-,-,-
COc1cccc(CC(=O)OC(C)C(=O)Nc2ncc(Cl)cc2Cl)c1 (stereo not given),.,-,-,-,-,-
COc1ccccc1-c1cc(C(=O)Nc2cccnc2)no1,-,22187,-,-,-,-
Cc1cccc(NC(=O)c2ccccc2C(=O)O)c1,-,19743,-,-,-,-
COc1ccc(C(=O)Nn2c(C)nc3ccccc3c2=O)cc1,-,-,-,?,-,-
Cc1ccc(N2C(=O)[C@@H]3Cc4ccccc4CN3C2=O)cc1,-,21075,-,-,-,-
O=C(NNC1=NCCC1)c1cccc(Br)c1,-,-,-,-,-,-
SMILES,SARS 3CLpro inh,Autofluor counter,CCHFV vOTU inh,BoNT-F LC inh,BoNT-A LC inh2,Anthrax LF prot
O=S(=O)(c1ccccc1)N1CCN(c2ccccc2)CC1,-,.,-,.,.,.
Cc1ccc(C2CC(C(F)(F)F)n3nc(C(=O)NCc4ccco4)cc3N2)cc1 (stereo not given),-,24280,-,-,?,-
O=C(Nc1nc(-c2cccnc2)cs1)c1ccccc1[N+](=O)[O-],-,-,-,-,-,-
Clc1ccc(-c2nc(C3CCCCC3)no2)cc1,-,-,-,-,-,-
COc1ccc(NC(=O)C(NC(=O)OC(C)(C)C)C(C)OCc2ccccc2)cc1 (stereo not given),-,21191,-,-,?,-
CC(=O)Oc1ccc(OC(C)=O)c(SCCCCCN2CCOCC2)c1,-,23369,-,-,-,-
Cc1oc2c(c(C)cc3oc(=O)c(CC(=O)N[C@@H](C)C(=O)O)c(C)c32)c1C,-,-,-,-,-,-
Cc1cccc(C)c1NC(=O)CCN1C(=O)C2C3CCC(C3)C2C1=O (stereo not given),-,24501,-,-,-,-
COc1ccc(-c2nc(CN3CCC(C(=O)N4CCOCC4)CC3)c(C)o2)c(OC)c1,-,.,-,.,.,.
CCCn1c(N)c(C(=O)COC(=O)CCNS(=O)(=O)c2ccccc2F)c(=O)[nH]c1=O,.,-,-,-,-,-
C=C1CC(C)OC(c2ccccc2OCC(O)CN2CCCCC2)C1 (stereo not given),-,21660,-,-,?,-
NC1=NC(c2cn[nH]c2-c2ccc(F)cc2)n2c(nc3ccccc32)N1 (stereo not given),-,.,-,.,.,.
CCOc1ccc(-c2cc(C(=O)NCCCN3CCN(CC)CC3)c3ccccc3n2)cc1,-,21315,-,-,?,-
C=CCSc1ncc(C#N)c(N)n1,-,20496,-,-,-,-
CC(C)(C)n1nnnc1C(c1ccccc1)N1CCN(c2ccc(C(F)(F)F)cn2)CC1 (stereo not given),.,-,-,-,-,-
O=C(COc1ccccc1-c1ccccc1)NNC(=O)NC1CCCCC1,-,-,-,-,-,-
CC(C)N1C2OC(C3OC4C(O3)N(C(C)C)S(=O)(=O)N4C(C)C)OC2N(C(C)C)S1(=O)=O (stereo not given),-,23341,-,-,-,-
O=C(NCc1ccccc1)c1ccc(N2CCC3(CC2)CC(c2ccc(Cl)cc2)=NO3)c([N+](=O)[O-])c1,-,-,-,-,-,-
N#CC/C(N)=N/Nc1nc2ccccc2nc1Cc1ccccc1,-,-,-,-,-,31
COc1ccc(NC(=S)NNC(=O)OC(C)(C)C)cc1OC,-,24133,-,-,?,-
COc1ccc(Br)c(C(=O)N(C)CC(=O)Nc2ccc(N3CCOCC3)cc2)c1,.,21018,-,-,-,-
COc1ccc(S[C@]2(C(=O)N3CCN(C(C)=O)CC3)CC(=O)N(C(=O)c3ccccc3)[C@@H]2c2ccc(OC)cc2)cc1,.,.,-,.,.,.
CCC1Oc2ccccc2N(CC(=O)Nc2ccccc2OC)C1=O (stereo not given),-,22225,-,-,?,-
c1ccc(Nc2nc(N3CCCC3)nc(N3CCCC3)n2)cc1,-,20430,-,-,-,-
O=C(Nc1ccc(OC(F)(F)F)cc1)Nc1c(-c2ccccc2)nc2ncccn12,.,.,-,.,.,.
SMILES,SARS 3CLpro inh,Autofluor counter,CCHFV vOTU inh,BoNT-F LC inh,BoNT-A LC inh2,Anthrax LF prot
O=C(Nc1ncc2c(n1)-c1ccccc1OC2)c1ccc(Cl)cc1Cl,-,16392,-,-,-,-
OC(CCN1CCC2(CC1)OCCO2)C(F)(F)F (stereo not given),-,-,-,-,-,-
Clc1cccc(CSc2ncn(-c3ccccc3)n2)c1,-,16759,-,-,-,-
Brc1cccc(-c2cnc3n2CCCCC3)c1,-,-,-,-,-,-
Cc1ccccc1NC(=S)N(C)C1(c2ccccc2Cl)CCCCC1=O (stereo not given),-,23061,-,-,-,-
CCOc1ccc(OCC)c(NC(=O)C2CCCN(c3ncccn3)C2)c1 (stereo not given),-,-,-,-,-,-
CCN(CC)S(=O)(=O)c1cccc(-c2nnc(SCC(=O)NC3CCCCCC3)n2N)c1,-,22076,-,-,-,-
COc1ccc2c(Cl)c(C(=O)N/N=C/c3c(C)[nH]c4ccccc34)sc2c1,-,20361,-,-,36,-
